Source: the supplement of paper PMC6555819

What was measured:
Experiment in all cases: PBM binding z-score (relative to random genomic background probes); higher = stronger binding; sequences stand for … in GC…GCGATTGACAGCGTAGAATGAAGG
[1] = tested on: FXR:RXRa (NR concentration 270 nM, RXRa partner concentration 90 nM)
Summary of the method: (§1)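 Each nuclear receptor dimer, without ligand, was incubated for 1 h on custom Agilent 4×180K protein-binding microarrays. Binding was detected with antibodies against each partner (one per run), and scanned fluorescence was regression-normalized. The binding z-scores are referenced to random human genomic background probes.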

[2] = tested on: LXRa:RXRa (NR concentration 270 nM, RXRa partner concentration 90 nM)
Summary of the method: as §1

[3] = tested on: LXRa homodimer (NR concentration 270 nM)
Summary of the method: as §1

[4] = tested on: LXRb:RXRa (NR concentration 270 nM, RXRa partner concentration 90 nM)
Summary of the method: as §1

[5] = tested on: LXRb homodimer (NR concentration 270 nM)
Summary of the method: as §1

[6] = tested on: PPARa:RXRa (NR concentration 270 nM, RXRa partner concentration 90 nM)
Summary of the method: as §1

[7] = tested on: PPARg:RXRa (NR concentration 180 nM, RXRa partner concentration 90 nM)
Summary of the method: as §1

[8] = tested on: PPARg:RXRa 270nM:90nM, anti-RXR (NR concentration 270 nM, RXRa partner concentration 90 nM)
Summary of the method: as §1

[9] = tested on: PPARg:RXRa 30nM:10nM, anti-RXR (NR concentration 30 nM, RXRa partner concentration 10 nM)
Summary of the method: as §1

[10] = tested on: PPARg:RXRa 90nM:30nM, anti-RXR (NR concentration 90 nM, RXRa partner concentration 30 nM)
Summary of the method: as §1

[11] = tested on: PPARg:RXRa DBDmut IVT, anti-RXR (DBD mutation: RXRa K156A/R161A, NR concentration 270 nM, RXRa partner concentration 90 nM)
Summary of the method: as §1

[12] = tested on: PPARg:RXRa IVT, anti-PPARg (NR concentration 270 nM, RXRa partner concentration 90 nM)
Summary of the method: as §1

[13] = tested on: PPARg DBDmut:RXRa IVT, anti-PPARg (DBD mutation: PPARg1 K132A/R137A, NR concentration 270 nM, RXRa partner concentration 90 nM)
Summary of the method: as §1

[14] = tested on: PPARg DBDmut IVT, anti-PPARg (DBD mutation: PPARg1 K132A/R137A, NR concentration 270 nM)
Summary of the method: as §1

[15] = tested on: PPARg homodimer (NR concentration 180 nM)
Summary of the method: as §1

[16] = tested on: PXR:RXRa (NR concentration 270 nM, RXRa partner concentration 90 nM)
Summary of the method: as §1

[17] = tested on: PXR homodimer (NR concentration 270 nM)
Summary of the method: as §1

[18] = tested on: RARa:RXR (NR concentration 270 nM, RXRa partner concentration 90 nM)
Summary of the method: as §1

[19] = tested on: RARa homodimer (NR concentration 270 nM)
Summary of the method: as §1

[20] = tested on: RARb:RXRa (NR concentration 270 nM, RXRa partner concentration 90 nM)
Summary of the method: as §1

Row | Sequence | PBM binding z-score [1] | PBM binding z-score [2] | PBM binding z-score [3] | PBM binding z-score [4] | PBM binding z-score [5] | PBM binding z-score [6] | PBM binding z-score [7] | PBM binding z-score [8] | PBM binding z-score [9] | PBM binding z-score [10] | PBM binding z-score [11] | PBM binding z-score [12] | PBM binding z-score [13] | PBM binding z-score [14] | PBM binding z-score [15] | PBM binding z-score [16] | PBM binding z-score [17] | PBM binding z-score [18] | PBM binding z-score [19] | PBM binding z-score [20]
1 | TCGAGTGGGTTAGGGGCATTCAGAATGGCGTCGA | 0.437 | 0.401 | 0.0912 | 1.41 | 0.759 | 1.46 | 0.402 | 1.73 | 0.9 | 1.31 | 1.25 | 0.919 | -0.337 | -0.345 | 0.908 | 1.04 | 0.501 | 0.739 | 0.24 | 0.943
2 | ATCTCGAGGTAAAAGTTCAGTGAATCCCGAGGAT | 1.26 | 1.85 | 0.551 | 1.28 | 0.304 | 3.44 | 5.01 | 5.51 | 4.17 | 5.67 | -0.0537 | 2.11 | 0.38 | 0.58 | 0.813 | 2.53 | 0.878 | 2.6 | -0.00487 | 2.54
3 | TCTTGTAGATCAATAGAGGTTAACAAAGTGCGCT | 0.932 | 4.21 | 0.47 | 2.29 | 0.171 | 2.18 | 0.373 | 1.66 | 2.57 | 2 | 1.65 | 1.38 | 0.608 | 1.56 | 0.466 | 3.82 | 0.45 | 2 | 0.875 | 1.02
4 | TTTCCAAGGTGAAGGTCGTTGATCCCTCTGTAGA | 2.77 | 2.31 | 0.296 | 1.8 | -0.21 | 2.81 | 2.68 | 3.7 | 1.88 | 3.35 | 1.63 | 3.3 | -0.24 | 0.793 | 1.03 | 1.68 | 0.247 | 2.21 | -0.347 | 2.29
5 | TATACAGGGTCAAAGGCCAGAGTTCGAATGTCGA | 7.08 | 6.38 | 3.94 | 4.81 | 2.5 | 6.15 | 8.48 | 7.27 | 5.54 | 7.17 | 2.55 | 4.54 | 1.63 | 2 | 3.99 | 5.44 | 2.54 | 6.63 | 1.14 | 4.53
6 | CCTTACGGGTCACTCCAGGTTATAGCGTCGGAGT | 5.26 | 7.75 | 1.89 | 5.52 | 0.0674 | 4.65 | 3.13 | 3.94 | 1.17 | 2.7 | 2.49 | 3.79 | 0.79 | -0.822 | 2.29 | 5.1 | 0.516 | 4.18 | 0.581 | 3.74
7 | GGAACGAAGGCAAAGTTGATAGCATCTGTCGACG | -0.685 | -0.726 | -0.64 | -0.769 | -1.04 | 1.16 | 2.69 | 4.58 | 2.36 | 4.01 | -0.211 | 0.452 | -0.0938 | 0.0461 | -0.879 | -0.707 | -0.569 | -0.458 | -0.886 | -0.337
8 | TCATGTAGATCAACAGGAGGTTAAGAAAGATCGA | 0.191 | 1.12 | 0.0437 | 0.814 | -0.691 | 1.38 | 0.396 | 1.35 | 2.65 | 1.97 | 1.44 | 0.504 | 0.449 | 0.653 | -0.00792 | 0.814 | -0.17 | 1.3 | 0.399 | 0.499
9 | TAGCCTAGGTCATGCAGGGGCCAGTATAGAAAGC | 3.95 | 3.15 | -0.0993 | 2.24 | -0.427 | 3.56 | 2.28 | 2.44 | 0.917 | 1.5 | 1.42 | 2.59 | -0.359 | -0.442 | 1.36 | 2.18 | -0.721 | 3.39 | -0.25 | 3.85
10 | GGAACGAGGGCAACGTTGATAGCATCTGTCGACG | 0.32 | 0.21 | -0.371 | 0.0442 | -0.855 | 1.59 | 1.9 | 1.95 | 0.134 | 1.2 | 4.02 | 3.49 | 0.439 | 0.351 | -0.132 | 0.282 | -0.723 | 0.65 | -0.381 | 2.32
11 | GATACAGTGTCAGCTAGAGGCCAGAGTATGGAAA | -0.507 | -0.554 | -0.437 | -0.763 | -0.98 | -0.257 | 0.158 | -0.349 | -0.273 | -0.224 | -0.588 | 0.187 | 0.343 | -0.259 | -0.286 | -0.439 | -0.0774 | -0.0269 | -0.579 | 0.973
12 | CCTACTGGGCCAAAGTTCATTGATTCCAATGCTC | 2.2 | 3.36 | 4.36 | 2.6 | 0.0133 | 5.47 | 10.9 | 9.53 | 9.33 | 11.8 | 4.73 | 6.06 | -0.1 | -0.115 | 4.94 | 4.5 | 8.31 | 2.99 | 0.508 | 3.13
13 | CCTGCTAGATCATGGTCAGCTAATCTACAGTATG | -0.747 | -0.678 | -0.68 | -0.476 | -0.922 | -0.672 | 0.0409 | -0.513 | -0.306 | -0.269 | 0.393 | -0.546 | -0.661 | -0.698 | -0.74 | -0.448 | -0.524 | -0.328 | -0.726 | -0.0385
